# Assay results published in PubChem BioAssay (Tox21).
# Values joined by “and” are separate entries in the source; they are usually repeats but may differ in a detail not shown here. Identical values can stand only once. Some compounds were tested as several samples or in several runs, with calls that do not always agree. Active and inactive are the calls of the source. Where a call stands in place of a potency, no number is given. Unless noted, calls come from the whole dose curve; as a rule, active = well fitted curve in the direction sought with a large enough effect in the repeat runs; inconclusive = weak or mixed curves; inactive = no such curve, though single readings can be large; an effect the other way counts as inactive or inconclusive.
# Experiments:
# [1] = qHTS assay to identify small molecule antagonists of the thyroid receptor (TR) signaling pathway - cell viability counter screen (AID 743064); note: nearly all actives have a fitted effect of over 50% in size; note: potency is the fitted concentration of half-maximal effect
# Outline: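 GH3.TRE-Luc rat pituitary cells dosed after 4 hr plating, co-stimulated with T3 at 1 nM final, incubated 23.5 h at 37 C. Viability measured in the same wells by CellTiter-Fluor fluorescence after 30 min further at 37 C.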
# [2] = tested on: thyroid hormone receptor (rat, GH3 cells); assay: qHTS assay to identify small molecule agonists of the thyroid receptor (TR) signaling pathway (AID 743066; calls by dose curve; note: potency is the fitted concentration of half-maximal effect)
# [3] = molecular target: Estrogen receptor (Homo sapiens) (UniProt P03372); assay: qHTS assay to identify small molecule antagonists of the estrogen receptor alpha (ER-alpha) signaling pathway (AID 743069; active = well fitted curve in the direction sought with a large enough effect in the signal ratio in the repeat runs, not every such curve was filed as active; inconclusive = weak or mixed curves, or effect the other way; inactive = no such curve, though single readings can be large or run the other way; the % refers to the signal ratio; note: potency is the fitted concentration of half-maximal effect)
# Chain of Estrogen receptor (Homo sapiens) (P03372 whole entry, looked up): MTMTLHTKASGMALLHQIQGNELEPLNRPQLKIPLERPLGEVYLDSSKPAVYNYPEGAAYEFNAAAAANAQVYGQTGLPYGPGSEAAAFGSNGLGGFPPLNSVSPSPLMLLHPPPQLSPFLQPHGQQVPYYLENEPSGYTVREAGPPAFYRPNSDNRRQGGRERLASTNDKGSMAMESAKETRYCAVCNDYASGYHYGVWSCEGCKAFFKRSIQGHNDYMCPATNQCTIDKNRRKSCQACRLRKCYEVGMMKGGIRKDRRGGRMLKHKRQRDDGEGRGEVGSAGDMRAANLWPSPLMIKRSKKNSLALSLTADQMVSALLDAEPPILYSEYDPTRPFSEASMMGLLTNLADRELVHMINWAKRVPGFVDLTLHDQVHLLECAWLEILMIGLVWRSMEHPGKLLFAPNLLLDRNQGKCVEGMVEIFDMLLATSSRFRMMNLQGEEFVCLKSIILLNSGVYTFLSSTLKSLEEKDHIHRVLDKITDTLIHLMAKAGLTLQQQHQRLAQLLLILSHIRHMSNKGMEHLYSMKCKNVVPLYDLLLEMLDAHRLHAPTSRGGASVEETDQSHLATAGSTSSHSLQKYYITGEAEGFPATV
# Outline: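 Screening used a UAS-driven beta-lactamase reporter integrated into HEK293 cells expressing ER-alpha, stimulated with 17beta-estradiol alongside test compounds over 18 hr at 37C; signal came from LiveBLAzer B/G FRET fluorescence.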
# [4] = qHTS assay to identify small molecule antagonists of the estrogen receptor alpha (ER-alpha) signaling pathway - cell viability counter screen (AID 743074; calls by dose curve; note: nearly all actives have a fitted effect of over 45% in size)
# [5] = molecular target: Estrogen receptor (Homo sapiens) (UniProt P03372); assay: qHTS assay to identify small molecule agonists of the estrogen receptor alpha (ER-alpha) signaling pathway (AID 743075; calls by dose curve)
# [6] = molecular target: Estrogen receptor (Homo sapiens) (UniProt P03372); assay: qHTS assay to identify small molecule agonists of the estrogen receptor alpha (ER-alpha) signaling pathway using the BG1 cell line (AID 743079); note: nearly all actives have a fitted effect of over 20% in size; note: potency is the fitted concentration of half-maximal effect
# [7] = qHTS assay to identify small molecule antagonists of the estrogen receptor alpha (ER-alpha) signaling pathway using the BG1 cell line (AID 743080; calls by dose curve;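 note: BG1 cells stimulated with 17beta-estradiol alongside compound; series mostly up to about 70 µM; nearly all actives have a fitted effect of over 25% in size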)
# Outline: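 BG1-Luc-4E2 cells (endogenous full-length ER-alpha, stable 4×ERE-luciferase) were starved 5 days in phenol-red-free medium with 10% charcoal-stripped FBS, plated 24 h, then given compound plus 17beta-estradiol for 21.5 h at 37 C; ONE-Glo luminescence read after 30 min.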
# [8] = qHTS assay to identify small molecule antagonists of the estrogen receptor alpha (ER-alpha) signaling pathway using the BG1 cell line - cell viability counter screen (AID 743081);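 note: compound given together with 17beta-estradiol as the ER stimulus; series mostly up to about 70 µM; nearly all actives have a fitted effect of over 45% in size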
# Aromatase (Homo sapiens) = Aromatase (Homo sapiens) (UniProt P11511); assay: qHTS assay to identify aromatase inhibitors (AID 743083); note: nearly all actives have a fitted effect of over 55% in size; note: potency is the fitted concentration of half-maximal effect
# Chain of Aromatase (Homo sapiens) (P11511 whole entry, looked up): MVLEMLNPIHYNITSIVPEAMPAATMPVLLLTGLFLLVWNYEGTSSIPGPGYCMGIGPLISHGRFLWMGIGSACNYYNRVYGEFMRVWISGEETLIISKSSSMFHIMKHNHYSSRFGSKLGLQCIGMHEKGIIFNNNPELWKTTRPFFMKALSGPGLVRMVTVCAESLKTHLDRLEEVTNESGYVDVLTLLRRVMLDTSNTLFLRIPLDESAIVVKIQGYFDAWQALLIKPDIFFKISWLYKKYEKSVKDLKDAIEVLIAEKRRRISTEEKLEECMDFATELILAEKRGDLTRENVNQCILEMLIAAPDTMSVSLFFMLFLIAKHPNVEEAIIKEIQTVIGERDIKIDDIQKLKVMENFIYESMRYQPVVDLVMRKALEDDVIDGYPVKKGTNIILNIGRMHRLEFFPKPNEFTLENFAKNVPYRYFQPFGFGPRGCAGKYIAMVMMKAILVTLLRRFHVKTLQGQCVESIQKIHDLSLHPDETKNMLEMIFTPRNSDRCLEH
# [9] = qHTS assay to identify aromatase inhibitors - cell viability counter screen (AID 743084);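 note: cells stimulated with testosterone during compound exposure; nearly all actives have a fitted effect of over 55% in size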; note: potency is the fitted concentration of half-maximal effect
# [10] = molecular target: Aryl hydrocarbon receptor (Homo sapiens) (UniProt P35869); assay: qHTS assay to identify small molecule that activate the aryl hydrocarbon receptor (AhR) signaling pathway (AID 743085); note: nearly all actives have a fitted effect of over 15% in size; note: potency is the fitted concentration of half-maximal effect;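 for activation: HG2L7.5c1 human HepG2 liver cells with stably integrated DRE-driven firefly reporter; series mostly up to about 70 µM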
# Chain of Aryl hydrocarbon receptor (Homo sapiens) (P35869 whole entry, looked up): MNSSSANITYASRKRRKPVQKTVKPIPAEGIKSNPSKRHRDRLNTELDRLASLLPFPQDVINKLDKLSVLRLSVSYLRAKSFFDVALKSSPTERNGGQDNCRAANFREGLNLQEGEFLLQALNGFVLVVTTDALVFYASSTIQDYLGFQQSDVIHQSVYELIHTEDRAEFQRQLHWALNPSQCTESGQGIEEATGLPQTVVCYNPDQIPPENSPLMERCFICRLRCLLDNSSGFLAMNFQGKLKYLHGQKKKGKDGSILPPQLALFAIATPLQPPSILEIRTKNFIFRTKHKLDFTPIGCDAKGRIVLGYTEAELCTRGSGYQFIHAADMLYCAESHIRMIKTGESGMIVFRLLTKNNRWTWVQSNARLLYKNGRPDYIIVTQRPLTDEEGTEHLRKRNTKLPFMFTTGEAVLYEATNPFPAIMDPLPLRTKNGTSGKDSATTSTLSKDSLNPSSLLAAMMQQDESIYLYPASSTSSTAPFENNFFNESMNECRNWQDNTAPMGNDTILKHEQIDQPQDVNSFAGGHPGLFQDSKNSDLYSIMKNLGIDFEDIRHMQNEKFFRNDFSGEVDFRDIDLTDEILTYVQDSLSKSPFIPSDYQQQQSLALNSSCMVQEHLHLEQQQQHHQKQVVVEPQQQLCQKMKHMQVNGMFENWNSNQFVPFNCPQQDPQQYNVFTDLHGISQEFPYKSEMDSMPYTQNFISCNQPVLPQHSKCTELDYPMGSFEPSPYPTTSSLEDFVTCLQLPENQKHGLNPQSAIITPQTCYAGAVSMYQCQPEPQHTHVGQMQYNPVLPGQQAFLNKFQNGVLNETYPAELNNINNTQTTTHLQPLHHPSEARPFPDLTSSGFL
# Outline: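 HepG2 cells stably carrying a 20-DRE firefly luciferase reporter (HG2L7.5c1) treated with compound for 24 hr at 37C. Luciferase read by ONE-Glo luminescence, with CellTiter-Fluor viability read first.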
# [11] = qHTS assay to identify small molecule that activate the aryl hydrocarbon receptor (AhR) signaling pathway - cell viability counter screen (AID 743086);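 note: HepG2 liver cells carrying the AhR DRE luciferase reporter; series mostly up to about 70 µM; nearly all actives have a fitted effect of over 45% in size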
# Outline: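 HepG2-AhR-luc (HG2L7.5c1) cells, 4000/well, were preincubated 5 h at 37C, exposed to compound in qHTS format for 24 hr at 37C, then given CellTiter-Fluor for 30 min; viability was read as fluorescence in the reporter wells.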
# [12] = molecular target: Peroxisome proliferator-activated receptor gamma (Homo sapiens) (UniProt P37231); assay: qHTS assay to identify small molecule agonists of the peroxisome proliferator-activated receptor gamma (PPARg) signaling pathway (AID 743094; active = well fitted activation curve with a large enough effect in the signal ratio in the repeat runs, not every such curve was filed as active; inconclusive = weak or mixed curves, or effect the other way; inactive = no such curve, though single readings can be large or run the other way; the % refers to the signal ratio)
# Chain of Peroxisome proliferator-activated receptor gamma (Homo sapiens) (P37231 whole entry, looked up): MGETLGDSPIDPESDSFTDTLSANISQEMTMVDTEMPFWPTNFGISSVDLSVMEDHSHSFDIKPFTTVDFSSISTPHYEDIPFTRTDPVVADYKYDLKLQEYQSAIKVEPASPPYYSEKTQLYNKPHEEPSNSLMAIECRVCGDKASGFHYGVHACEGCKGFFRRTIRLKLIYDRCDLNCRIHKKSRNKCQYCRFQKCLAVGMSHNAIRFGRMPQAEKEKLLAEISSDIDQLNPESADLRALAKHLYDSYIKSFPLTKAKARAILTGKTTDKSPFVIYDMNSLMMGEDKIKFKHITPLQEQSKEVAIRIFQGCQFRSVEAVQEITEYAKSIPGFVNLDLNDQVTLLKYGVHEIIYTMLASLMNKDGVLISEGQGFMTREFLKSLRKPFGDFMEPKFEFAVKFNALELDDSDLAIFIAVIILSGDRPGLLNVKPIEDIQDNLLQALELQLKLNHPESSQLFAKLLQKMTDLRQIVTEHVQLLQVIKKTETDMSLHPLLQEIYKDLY
# Outline: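 Fluorescence-based beta-lactamase readout in HEK293H PPARg UAS-bla cells after 17 h compound exposure (37C) and 1 h B/G FRET substrate incubation at room temperature.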
# [13] = molecular target: Peroxisome proliferator-activated receptor gamma (Homo sapiens) (UniProt P37231); assay: qHTS assay to identify small molecule antagonists of the peroxisome proliferator-activated receptor gamma (PPARg) signaling pathway (AID 743191; calls by dose curve; note: nearly all actives have a fitted effect of over 30% in size; note: potency is the fitted concentration of half-maximal effect)
# Outline: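 GeneBLAzer PPARg UAS-bla HEK293H cells carrying a UAS-driven beta-lactamase reporter were plated at 3000 cells/well, preincubated 5 h at 37C, then given compound for 17 h at 37C; LiveBLAzer B/G FRET substrate was read after 1 h at room temperature.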
# [14] = qHTS assay to identify small molecule antagonists of the peroxisome proliferator-activated receptor gamma (PPARg) signaling pathway - cell viability counter screen (AID 743194); note: nearly all actives have a fitted effect of over 55% in size
# Outline: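 PPARg-UAS-bla HEK293H cells were plated, rested 5 h at 37 C, then treated with compounds plus rosiglitazone (50 nM final) for 17 h at 37 C; viability was then read by CellTiter-Glo luminescence after 30 min at room temperature.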
# [15] = qHTS assay for small molecule agonists of the antioxidant response element (ARE) signaling pathway (AID 743202; active = well fitted activation curve with a large enough effect in the signal ratio in the repeat runs, not every such curve was filed as active; inconclusive = weak or mixed curves, or effect the other way; inactive = no such curve, though single readings can be large or run the other way; the % refers to the signal ratio; note: potency is the fitted concentration of half-maximal effect)
# Outline: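 Steps: seed ARE-bla HepG2 cells (2,000/well); incubate 5 h at 37 C; add compounds by pin tool; incubate 16 h at 37 C; add FRET substrate; read fluorescence after 2 h at RT.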
# [16] = qHTS assay for small molecule agonists of the antioxidant response element (ARE) signaling pathway - cell viability counter screen (AID 743203; calls by dose curve; note: nearly all actives have a fitted effect of over 55% in size; note: potency is the fitted concentration of half-maximal effect)
# Outline: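 Parallel cytotoxicity read-out for the ARE-bla screen: HepG2 reporter cells, 16 hrs with compounds, then CellTiter-Glo luminescence.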
# [17] = qHTS assay for small molecule activators of the heat shock response signaling pathway - cell viability counter screen (AID 743209); note: nearly all actives have a fitted effect of over 50% in size; note: potency is the fitted concentration of half-maximal effect
# Outline: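 To flag cytotoxic compounds, HSE-bla HeLa cells plated at 1500 cells/well were dosed for 5 h at 37 C, followed by the reporter FRET read and then CellTiter-Glo, with luminescence recorded 30 min after reagent addition.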
# [18] = qHTS assay for small molecule activators of the heat shock response signaling pathway (AID 743210; active = well fitted activation curve with a large enough effect in the signal ratio in the repeat runs, with a control signal flat, not every such curve was filed as active; inconclusive = weak or mixed curves; the % refers to the signal ratio; note: potency is the fitted concentration of half-maximal effect;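 for activation: HeLa cells with beta-lactamase reporter driven by heat shock elements; series mostly up to about 63 µM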)
# Outline: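 Activation of heat shock element-controlled beta-lactamase expression is measured in HeLa cells by LiveBLAzer FRET fluorescence, with compound exposure lasting 5 h at 37 C and substrate loading 2.5 h at room temperature.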
# [19] = qHTS assay to identify small molecule antagonists of the thyroid receptor (TR) signaling pathway (AID 743065)
# Outline: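 GH3.TRE-Luc rat pituitary cells carrying two TR response elements driving luciferase were plated for 4 h, given compound plus 1 nM T3 (final), and incubated 23.5 h at 37 C. ONE-Glo luminescence measured reporter inhibition; CellTiter-Fluor fluorescence tracked cytotoxicity.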
SMILES,Potency [1],Potency [2],Potency [3],outcome [4],outcome [5],Potency [6],outcome [7],outcome [8],Potency (Aromatase (Homo sapiens)),Potency [9],Potency [10],outcome [11],outcome [12],Potency [13],outcome [14],Potency [15],Potency [16],Potency [17],Potency [18],Potency [19]
Oc1c(Br)cc(Br)cc1Br,inactive,inactive,inactive and 61.8 µM [inconclusive] (active),inactive,inactive,inactive,inactive,inactive,inactive,inactive,inactive,inactive,inactive,43.7 µM (active),inactive,15.4 µM (active),inactive,inactive,inactive,
CSc1nnc(C(C)(C)C)c(=O)n1N,inactive,inactive,,inactive,,,,inactive,,,,inactive,,,,inactive,inactive,inactive,inactive,inactive
CCOP(=S)(OCC)Oc1ccc([N+](=O)[O-])cc1,inactive,inactive,,inactive,,,,inactive,inactive,inactive,31 µM (active) and 10.6 µM (active),inactive,inactive,inactive,,inactive,inactive,inactive,inactive,inactive
O=[N+]([O-])c1ccc(Cl)cc1,inactive,inactive,,inactive,,,,inactive,inactive,inactive,inactive,inactive,,,inactive,inactive,inactive,inactive,inactive,inactive
COc1nc(NC(C)C)nc(NC(C)C)n1,inactive,inactive,inactive,inactive,inactive,inactive,inactive,inactive,inactive,inactive,inactive,inactive,inactive,inactive,inactive,inactive,inactive,inactive,inactive,
Nc1ncc([N+](=O)[O-])s1,inactive,inactive,inactive,inactive,inactive,inactive and 61.1 µM (active),inactive,inactive,inactive,inactive,inactive,inactive,inactive,inactive,inactive,inactive,inactive,inactive,inactive,
C=CC(=O)OCC(CC)CCCC (configuration not stated),inactive,inactive,,inactive,,,,inactive,inactive,inactive,inactive,inactive,,,,inactive,inactive,inactive,inactive,inactive
Clc1cnc(Oc2ccc(Oc3ncc(Cl)cc3Cl)cc2)c(Cl)c1,inactive,inactive,,inactive,,,,inactive,inactive,inactive,inactive,inactive,inactive,,,,inactive,inactive,inactive,inactive
CN1C(=O)CCS(=O)(=O)C1c1ccc(Cl)cc1 (configuration not stated),inactive,inactive,,inactive,,,,inactive,inactive,inactive,inactive,inactive,,,,inactive,inactive,,inactive,inactive
c1ccc2c(c1)CCCC2,inactive,inactive,inactive,inactive,inactive,inactive,inactive,inactive,inactive,inactive,inactive,inactive,inactive,inactive,inactive,inactive,inactive,,inactive,
CNCC(O)c1ccc(O)cc1 (configuration not stated),inactive,inactive,inactive,inactive,inactive,inactive,inactive,inactive,inactive,inactive,inactive,inactive,inactive,inactive,inactive,,inactive,,inactive,
CN(C)NC(=O)CCC(=O)O,inactive,inactive,,inactive,,,,inactive,inactive,inactive,inactive,inactive,inactive,inactive,inactive,inactive,inactive,inactive,inactive,inactive
O=C/C=C/c1ccccc1,inactive,inactive,inactive,inactive,inactive,inactive and 61.1 µM (active),inactive,inactive,inactive,inactive,inactive,inactive,inactive,inactive,,inactive,inactive,inactive,inactive,
N#Cc1cccc(C#N)c1,inactive,inactive,,inactive,,,,inactive,inactive,inactive,inactive,inactive,inactive,inactive,inactive,inactive,inactive,inactive,inactive,inactive
OCCCCO,inactive,inactive,,inactive,,,,inactive,inactive,inactive,inactive,inactive,,,inactive,inactive,inactive,,inactive,inactive
OCC(O)CCl (configuration not stated),inactive,inactive,inactive,inactive,inactive,inactive,inactive,inactive,inactive,inactive,inactive,inactive,inactive,inactive,inactive,inactive,inactive,,inactive,
O=C(O)COc1ccccc1,inactive,inactive,inactive,inactive,inactive,inactive,inactive,inactive,inactive,inactive,inactive,inactive,inactive,inactive,inactive,inactive,inactive,,inactive,
O=[N+]([O-])c1cc([As](=O)(O)O)ccc1O,inactive,inactive,inactive,inactive,inactive,inactive,inactive,inactive,inactive,inactive,inactive,inactive,inactive,inactive,inactive,inactive,inactive,,inactive,

SMILES,Potency [1],Potency [2],Potency [3],outcome [4],outcome [5],Potency [6],outcome [7],outcome [8],Potency (Aromatase (Homo sapiens)),Potency [9],Potency [10],outcome [11],outcome [12],Potency [13],outcome [14],Potency [15],Potency [16],Potency [17],Potency [18],Potency [19]
Nc1nc(N)nc(NC2CC2)n1,inactive,inactive,,inactive,,,,inactive,inactive,inactive,inactive,inactive,,,inactive,,inactive,inactive,inactive and 43.6 µM (active),inactive
C[C@]12CC[C@H](O)CC1=CC[C@@H]1[C@@H]2CC[C@]2(C)C(=O)CC[C@@H]12,inactive,inactive,,inactive,,,,inactive,inactive,inactive,inactive,inactive,inactive,,,,inactive,inactive,inactive,inactive
Cc1ccc(N)cc1,inactive,inactive and 77 µM (active),,inactive,,,,inactive,inactive,inactive,24.5 µM (active) and inactive and 61.1 µM (active),inactive,inactive,inactive,,inactive,inactive,,inactive,inactive
CCCOC(=O)c1ccccc1C(=O)OCCC,inactive,inactive,inactive,inactive,inactive,inactive,inactive,inactive,inactive,inactive,inactive,inactive,inactive,inactive,,inactive,inactive,inactive,inactive,
C=CCN=C=S,inactive,inactive,inactive,inactive,inactive,inactive,inactive,inactive,inactive,inactive,inactive,inactive,inactive,inactive,,inactive,inactive,inactive,inactive,
C/C=C/c1ccc2c(c1)OCO2,inactive,inactive,,inactive,,,,inactive,inactive,inactive,,inactive,inactive,,,inactive,inactive,inactive,inactive,inactive
CCNc1nc(Cl)nc(NC(C)C)n1,inactive,inactive,inactive,inactive,inactive,inactive,inactive,inactive,inactive,inactive,inactive,inactive,inactive,inactive,,inactive,inactive,,inactive,
CNC(=O)O/N=C(\SC)C(=O)N(C)C,inactive,inactive,inactive,inactive,inactive,66.7 µM (active),inactive,inactive,inactive,inactive,inactive,inactive,inactive,inactive,,inactive,inactive,inactive,inactive,
CC(=O)C1CCOC1=O (configuration not stated),inactive,inactive,,inactive,,,,inactive,inactive,inactive,inactive,inactive,inactive,inactive,,inactive,inactive,inactive,inactive,inactive
C=CC#N,inactive,inactive,inactive,inactive,inactive,inactive,inactive,inactive,inactive,inactive,inactive,inactive,inactive,inactive,,inactive,inactive,inactive,inactive,
N#Cc1ccccn1,inactive,inactive,inactive,inactive,inactive,inactive,inactive,inactive,inactive,inactive,inactive,inactive,inactive,inactive,inactive,inactive,inactive,,,
CN(C)C(=O)Nc1cccc(C(F)(F)F)c1,inactive,inactive,,inactive,,,,inactive,inactive,inactive,inactive,inactive,inactive,inactive,,inactive,inactive,,inactive,inactive
O=P1(NCCCl)OCCCN1CCCl (configuration not stated),inactive,inactive,,inactive,,,,inactive,inactive,inactive,inactive,inactive,inactive,inactive,inactive,inactive,inactive,,inactive,
ClCCOCCCl,inactive,inactive,,inactive,,,,inactive,inactive,inactive,inactive,inactive,inactive,inactive,,inactive,inactive,inactive,inactive,
ClC(Cl)c1ccccc1,,inactive,inactive,inactive,inactive,inactive,inactive,inactive,inactive,inactive,inactive,inactive,inactive,inactive,inactive,inactive,inactive,inactive,inactive,
CCOP(=S)(OCC)Oc1cc(C)nc(C(C)C)n1,inactive and 17.2 µM (active),inactive,,inactive,,,,inactive,inactive and 17.2 µM (active),inactive and 27.3 µM (active),inactive and 6.86 µM (active),inactive,inactive,inactive,inactive,inactive,inactive and 54.5 µM (active),inactive and 43.6 µM (active),inactive,
Sc1ccccc1,inactive,inactive,inactive,inactive,inactive,inactive,inactive,inactive,inactive,inactive,inactive,inactive,,,inactive,inactive,inactive,inactive,44.3 µM (active) and inactive,
